Values without a mark were called inactive. Results filed as inconclusive are left out. Entries that show only a call come without a potency. Activity calls are given as the source filed them. Unless noted, the call rests on the fitted dose curve.
What was measured:
[1] = qHTS assay to identify small molecule agonists of the sonic hedgehog signaling (Shh) pathway (AID 1259368);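 further: NIH/3T3-derived 3T3Gli1-Luc cells carrying a stable Gli1-driven firefly luciferase reporter; series mostly up to about 92 µM; nearly all actives have a fitted effect of over 15% in size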
How it was run: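 Quantitative high-throughput format using a Gli1-driven firefly luciferase reporter line derived from NIH/3T3 cells. After a 24 hr compound treatment at 37 C and 5% CO2, luminescence reported Gli1 response element activity.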

[2] = qHTS assay to identify small molecule antagonists of the sonic hedgehog signaling (Shh) pathway (AID 1259369); further: nearly all actives have a fitted effect of over 45% in size; further: potency means the concentration at half of the fitted maximal effect
How it was run: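 Stable Gli1-Luc reporter NIH/3T3 clone; quantitative HTS in stimulated mode with conditioned medium. Luminescence measured after 24hr compound treatment at 37 C.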

[3] = molecular target: Estrogen receptor beta (Homo sapiens) (UniProt Q92731); test: qHTS assay to identify small molecule agonists of the estrogen receptor beta (ER-beta) signaling pathway (AID 1259377; active means well fitted activation curve with a large enough effect in the signal ratio in the repeat runs, not every such curve was filed as active; the % refers to the signal ratio)
How it was run: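 HEK293T ER-beta-UAS-bla; 2% charcoal-stripped FBS; cells pre-incubated 6 hr, compound 16 hr, 37C/5% CO2; LiveBLAzer B/G FRET substrate 2 h RT; fluorescence intensity read.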

[4] = molecular target: Estrogen receptor beta (Homo sapiens) (UniProt Q92731); test: qHTS assay to identify small molecule antagonists of the estrogen receptor beta (ER-beta) signaling pathway (AID 1259378; active means well fitted inhibition curve with a large enough effect in the signal ratio in the repeat runs, not every such curve was filed as active; the % refers to the signal ratio)
How it was run: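 ER-beta-UAS-bla HEK293T (GripTite) cells in 2% charcoal-stripped FBS medium were preincubated 6 hr at 37C, dosed with compound, then stimulated with 1 nM E2 (final) for 16 hr; beta-lactamase reporter read by B/G FRET fluorescence after 2 hr substrate loading.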

[5] = qHTS assay to identify small molecule agonists of the estrogen receptor beta (ER-beta) signaling pathway - cell viability counter screen (AID 1259380; active means well fitted curve in the direction sought with a large enough effect in the repeat runs; an effect the other way counts as inactive or inconclusive; further: nearly all actives have a fitted effect of over 30% in size)
How it was run: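 Steps: plate ER-beta-UAS-bla HEK293T cells, rest 6 hr; add compounds in DMSO; incubate 16 hr at 37C, 5% CO2; add FRET substrate 2 hr; add CellTiter-Glo, wait 30 min at room temperature; read luminescence.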

[6] = qHTS assay to identify small molecule antagonists of the estrogen receptor beta (ER-beta) signaling pathway - cell viability counter screen (AID 1259382; active means well fitted curve in the direction sought with a large enough effect in the repeat runs; an effect the other way counts as inactive or inconclusive; further: series mostly up to about 92 µM; nearly all actives have a fitted effect of over 55% in size)
How it was run: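 Viability is scored by CellTiter-Glo luminescence (30 min, room temperature) in ER-beta-UAS-bla HEK293T wells already read for reporter fluorescence. Compound exposure lasts 16 hr at 37C alongside 1nM 17-beta-estradiol in charcoal-stripped serum medium.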

[7] = molecular target: Estrogen receptor (Homo sapiens) (UniProt P03372); test: qHTS assay to identify small molecule agonists of the estrogen receptor alpha (ER-alpha) signaling pathway in the presence of an antagonist (AID 1259383); further: top concentration of the series differs between compounds; nearly all actives have a fitted effect of over 15% in size
How it was run: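 Readout was ERE-driven luciferase luminescence in VM7Luc4E2 cells, which express full-length ER-alpha endogenously. Compounds were tested at 15 concentrations for 22hr alongside 10.0nM ICI-182,780 (final concentration).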

[8] = qHTS assay to identify small molecule agonists or antagonists of the thyroid stimulating hormone receptor (TSHR) signaling pathway - wild type cell line counter screen (AID 1259384)
How it was run: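 Wild-type HEK293 cells were plated 18 h at 37 C/5% CO2, pin-dosed with compound plus Ro20-1724 medium, held 30 min at room temperature, then given cAMP-d2 and anti-cAMP-cryptate; fluorescence was read after 1 h. Fifteen concentrations, triplicate.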

[9] = molecular target: Androgen receptor (Homo sapiens) (UniProt P10275); test: qHTS assay to identify small molecule agonists of the androgen receptor (AR) signaling pathway in the presence of an antagonist (AID 1259381); further: nearly all actives have a fitted effect of over 15% in size
How it was run: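 Reporter-gene luminescence from MDA-kb2 cells exposed 16hr at 37C (0% CO2) to 15-point compound titrations with 3.0uM final nilutamide as AR antagonist.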

[10] = qHTS assay to identify small molecule agonists of the androgen receptor (AR) signaling pathway in the presence of an antagonist - cell viability counter screen (AID 1259379; active means well fitted curve in the direction sought with a large enough effect in the repeat runs; an effect the other way counts as inactive or inconclusive;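 further: MDA-kb2 human breast cancer cells carrying an MMTV luciferase reporter; series mostly up to about 92 µM; nearly all actives have a fitted effect of over 25% in size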)
How it was run: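 Nilutamide-containing (3.0uM final) MDA-kb2 cultures, 3,000 cells/well, were treated with compounds across 15 concentrations. After 16 hr at 37C with no CO2, cell viability was determined by CellTiter-Fluor fluorescence in the luciferase assay wells.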

Sequence of Estrogen receptor beta (Homo sapiens) (Q92731 whole entry, looked up): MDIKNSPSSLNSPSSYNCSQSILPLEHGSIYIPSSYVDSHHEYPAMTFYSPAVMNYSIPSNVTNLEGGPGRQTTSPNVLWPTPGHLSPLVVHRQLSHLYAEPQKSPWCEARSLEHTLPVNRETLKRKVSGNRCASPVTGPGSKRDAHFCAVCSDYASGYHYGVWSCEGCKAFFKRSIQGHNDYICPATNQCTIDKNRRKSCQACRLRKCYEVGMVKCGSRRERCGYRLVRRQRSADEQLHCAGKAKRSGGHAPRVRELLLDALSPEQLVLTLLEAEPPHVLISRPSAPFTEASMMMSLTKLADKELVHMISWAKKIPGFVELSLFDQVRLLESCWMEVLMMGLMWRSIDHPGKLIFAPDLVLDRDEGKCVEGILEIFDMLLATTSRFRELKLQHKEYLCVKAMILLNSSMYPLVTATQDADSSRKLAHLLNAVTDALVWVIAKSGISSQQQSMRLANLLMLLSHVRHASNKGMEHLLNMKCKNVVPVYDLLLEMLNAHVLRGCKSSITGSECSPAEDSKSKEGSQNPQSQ
Sequence of Estrogen receptor (Homo sapiens) (P03372 whole entry, looked up): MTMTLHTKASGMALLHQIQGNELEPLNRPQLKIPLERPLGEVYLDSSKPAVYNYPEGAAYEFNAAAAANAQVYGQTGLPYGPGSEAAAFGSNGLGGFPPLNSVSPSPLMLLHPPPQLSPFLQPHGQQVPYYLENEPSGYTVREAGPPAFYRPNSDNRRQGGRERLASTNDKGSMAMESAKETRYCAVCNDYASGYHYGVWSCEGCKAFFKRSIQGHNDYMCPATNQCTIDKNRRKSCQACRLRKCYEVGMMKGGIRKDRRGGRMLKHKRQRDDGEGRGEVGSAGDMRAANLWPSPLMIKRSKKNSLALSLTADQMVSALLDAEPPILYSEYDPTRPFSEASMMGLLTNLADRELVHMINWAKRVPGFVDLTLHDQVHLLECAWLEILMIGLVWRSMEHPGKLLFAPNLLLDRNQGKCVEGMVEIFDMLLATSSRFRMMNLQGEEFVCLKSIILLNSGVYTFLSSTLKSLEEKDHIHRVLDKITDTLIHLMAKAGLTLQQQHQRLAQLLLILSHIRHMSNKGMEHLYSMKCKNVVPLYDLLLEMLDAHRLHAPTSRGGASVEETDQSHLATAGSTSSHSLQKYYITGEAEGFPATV
Sequence of Androgen receptor (Homo sapiens) (P10275 whole entry, looked up): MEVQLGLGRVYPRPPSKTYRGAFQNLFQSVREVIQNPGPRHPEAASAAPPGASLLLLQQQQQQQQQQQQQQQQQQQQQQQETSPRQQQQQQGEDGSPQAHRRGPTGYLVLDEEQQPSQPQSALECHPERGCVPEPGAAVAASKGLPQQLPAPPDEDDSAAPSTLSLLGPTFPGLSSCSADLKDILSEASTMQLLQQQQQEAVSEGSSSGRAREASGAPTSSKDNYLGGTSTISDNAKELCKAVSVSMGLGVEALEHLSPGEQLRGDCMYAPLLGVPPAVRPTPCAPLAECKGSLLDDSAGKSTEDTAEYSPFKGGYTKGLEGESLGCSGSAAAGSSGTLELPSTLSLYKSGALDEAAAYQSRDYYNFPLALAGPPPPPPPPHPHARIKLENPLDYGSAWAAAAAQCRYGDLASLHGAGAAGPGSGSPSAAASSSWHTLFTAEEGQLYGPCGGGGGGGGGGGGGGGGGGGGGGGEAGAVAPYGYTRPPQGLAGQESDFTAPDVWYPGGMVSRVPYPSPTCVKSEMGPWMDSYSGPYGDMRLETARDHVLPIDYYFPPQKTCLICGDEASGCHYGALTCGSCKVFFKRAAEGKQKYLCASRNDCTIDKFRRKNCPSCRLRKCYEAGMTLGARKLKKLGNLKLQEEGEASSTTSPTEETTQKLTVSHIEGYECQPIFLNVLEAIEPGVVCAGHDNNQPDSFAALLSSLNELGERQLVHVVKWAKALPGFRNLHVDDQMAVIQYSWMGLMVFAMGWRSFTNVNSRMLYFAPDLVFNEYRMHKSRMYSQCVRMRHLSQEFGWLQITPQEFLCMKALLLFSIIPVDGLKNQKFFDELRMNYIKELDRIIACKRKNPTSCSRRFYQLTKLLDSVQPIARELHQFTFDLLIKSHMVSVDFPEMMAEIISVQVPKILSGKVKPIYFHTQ

Row | SMILES | Potency [1] | Potency [2] | outcome [3] | Potency [4] | Potency [5] | Potency [6] | Potency [7] | outcome [8] | Potency [9] | Potency [10]
1 | O=C(O)CCNC(=O)c1ccc(N=Nc2ccc(O)c(C(=O)O)c2)cc1 | inactive | inactive | inactive | inactive | inactive | inactive | inactive | inactive | – | –
2 | CN1[C@@H]2CC[C@H]1CC(NC(=O)n1c(=O)[nH]c3ccccc31)C2 (some centres undefined) | inactive | inactive | inactive | inactive | inactive | inactive | inactive | – | inactive | –
3 | CCCc1ccc(N)cc1 | inactive | inactive | inactive | inactive | – | – | inactive | inactive | – | inactive
4 | O=C(O)/C=C/c1ccc(/C=C/C(=O)O)cc1 | inactive | inactive | inactive | inactive | inactive | inactive | – | – | – | –
5 | CC(=O)OC(C)(C)C | inactive | inactive | inactive | inactive | inactive | – | inactive | – | – | inactive
6 | Cc1c(C)n(CCN(C)C)c2ccc(C(=O)OCCN(C)C)cc12 | inactive | inactive | inactive | inactive | – | inactive | – | – | – | inactive
7 | CC(O)CN(CCCN(C)C)CCCN(C)C (centres undefined) | inactive | inactive | inactive | inactive | – | inactive | – | – | – | inactive
8 | CC(C)(C)N(CCO)CCO | inactive | inactive | inactive | inactive | inactive | inactive | – | inactive | – | inactive
9 | O=[N+]([O-])c1ccc(Oc2ccc([N+](=O)[O-])cc2)cc1 | inactive | inactive | inactive | inactive | inactive | inactive | inactive | – | – | –
10 | COc1nc(C)nc(N)n1 | inactive | inactive | inactive | inactive | inactive | inactive | – | inactive | – | inactive
11 | CCc1cc(S(=O)(=O)O)c2cc(C(C)C)cccc1-2 | inactive | inactive | inactive | inactive | inactive | inactive | inactive | inactive | – | –
12 | N#CC1(O)CCCCC1 | inactive | 12.3 µM (active) | inactive | inactive | – | inactive | – | inactive | – | inactive
13 | Cc1onc(-c2ccccc2)c1-c1ccc(S(N)(=O)=O)cc1 | inactive | 18.8 µM (active) | inactive | – | inactive | inactive | – | inactive | – | inactive
14 | COC(=O)[C@H]1[C@H]2C[C@@H]3c4[nH]c5cc(OC)ccc5c4CCN3C[C@H]2C[C@@H](OC(=O)COc2ccc(OC)cc2)[C@@H]1OC | inactive | inactive | inactive | – | – | – | inactive | inactive | – | inactive

Source: PubChem BioAssay (Tox21)
